Results as given in article PMC5540273 (PLoS ONE, 2017).

Columns and labels:
Settings in all cases: concentration: 1 μM, replicates: in singlicate; n = 1
[1] = tested on: PIKFYVE
[2] = tested on: PIM1
[3] = tested on: PIM2
[4] = tested on: PIM3
[5] = tested on: PIP5K1A
[6] = tested on: PIP5K1C
[7] = tested on: PIP5K2B
[8] = tested on: T1, PIP5K2C
T1 construct: gene PIP4K2C

[9] = tested on: T2, PKAC-alpha
T2 construct: gene PRKACA

[10] = tested on: T3, PKAC-beta
T3 construct: gene PRKACB
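Note: KINOMEscan kinase panel screen.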

SMILES	%Inh [1] [%]	%Inh [2] [%]	%Inh [3] [%]	%Inh [4] [%]	%Inh [5] [%]	%Inh [6] [%]	%Inh [7] [%]	%Inh [8] [%]	%Inh [9] [%]	%Inh [10] [%]
Cl.Oc1cccc(Nc2ccnc3cc(-c4ccncc4)ccc23)c1 [GW494601]	44	28	0	0	35	75	9	85	0	0
Nc1nccc(-c2c(-c3ccc(F)cc3)ncn2C2CCN(CC(F)(F)F)CC2)n1 [SB-236560]	59	0	0	0	47	7	0	60	0	11
CCCCCc1nc2c(N)ncnc2n1CCCCC [SKF-97255]	0	0	5	7	1	0	0	0	24	0
CC(=O)Nc1ccc(COc2ccc(Nc3ccnc4cc(-c5ccccn5)ccc34)cc2)cc1.Cl [GW440148]	2	17	0	0	0	44	0	23	0	0
Cc1cccc(Cn2ccn3c(=O)cc(N4CCOCC4)nc23)c1 [GSK2297542]	0	29	0	13	0	36	2	6	16	1
